Measured values as given in PubChem BioAssay AID1488 (Vanderbilt High Throughput Screening Facility, 2009).
Screen size: about 1,700 compounds; about 310 (18%) were called active. Another 25% or so got no clear call; they are omitted. Shown is part of a subset that was picked to be rich in actives. Unmarked numbers belong to inactive results.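 How the source made its calls: active means fluorescence change differs from the solvent-only DMSO control mean at a set confidence level in both duplicate runs; inconclusive means differs from solvent-only control mean in just one of two runs; inactive means the rest.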

What follows are compounds tested against Muscarinic acetylcholine receptor M1 (Rattus norvegicus) (UniProt P08482) (assay: rat M1 muscarinic receptor agonists, confirmation, CHO-M1 cells, Fluo-4 calcium, duplicate retest (AID 1488;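 further: an EC20 dose of acetylcholine follows compound addition during the same imaging run; raw fluorescence intensity difference in instrument units with no normalization to controls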)). Conditions: Fluo-4 calcium fluorescence, agonist mode, at 10 µM, actives lie on both sides.
Sequence of Muscarinic acetylcholine receptor M1 (Rattus norvegicus) (P08482 whole entry, looked up): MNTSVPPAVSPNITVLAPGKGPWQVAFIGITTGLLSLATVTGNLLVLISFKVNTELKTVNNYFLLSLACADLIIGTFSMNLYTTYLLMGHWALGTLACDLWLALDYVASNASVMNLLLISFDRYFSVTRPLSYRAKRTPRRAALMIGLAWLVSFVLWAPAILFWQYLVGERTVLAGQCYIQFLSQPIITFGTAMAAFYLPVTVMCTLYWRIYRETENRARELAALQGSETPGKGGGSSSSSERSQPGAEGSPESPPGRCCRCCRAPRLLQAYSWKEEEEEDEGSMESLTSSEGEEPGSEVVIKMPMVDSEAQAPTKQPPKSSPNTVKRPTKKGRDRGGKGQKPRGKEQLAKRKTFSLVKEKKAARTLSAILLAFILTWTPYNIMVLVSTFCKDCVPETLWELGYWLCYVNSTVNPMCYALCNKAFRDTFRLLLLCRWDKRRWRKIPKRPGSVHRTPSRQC

| SMILES | fluorescence change (max-min) |
| --- | --- |
| O=C(Cn1cc(C(=O)c2cccs2)c2ccccc21)NCc1cccs1 | -4.9 |
| O=C(c1ccccc1)c1ccc(OC(=O)N2CCCC2)cc1 | -8.75 |
| c1n[nH]c(NCc2ccc3c(c2)OCO3)n1 | -9.45 |
| CCOC(=O)C1CCCN(Cc2nc(N)nc(Nc3ccc(C)cc3)n2)C1 (stereo not given) | 127 (active) |
| O=C(CSc1nnc(Cn2cnc3ccccc32)o1)c1ccccc1 | -8.96 |
| CC(C[N+](C)(C)C)OC(N)=O (stereo not given) | 389 (active) |
| CCOC(=O)CSc1nc2c(sc(=S)n2CCc2ccccc2)c(=O)n1Cc1ccco1 | -34.1 (active) |
| Cc1cc2cc(CN(Cc3cccs3)Cc3nnnn3CC3CCCO3)c(=O)[nH]c2cc1C (stereo not given) | 7.46 |
| Fc1ccc2[nH]c3c(N4CCSCC4)ncnc3c2c1 | 6.07 |
| COc1ncnc2c1N=C1CC(C)(C)CC(N)=C1S2 | 175 (active) |
| CCOC(=O)c1cc2n(c1N)-c1ccccc1C2=O | 1700 (active) |
| CCOc1nc(-c2ccc(OC)cc2)ccc1-c1noc(-c2cc(OC)c(OC)c(OC)c2)n1 | -5.3 |
| CN1C(=O)c2ccc(NC(=O)c3c(F)c(F)c(F)c(F)c3F)cc2C1=O | 1.53 |
| CCOc1cc(N2CCOCC2)c(OCC)cc1NC(=O)COc1cccc2cccnc12 | -14.8 |
| O=C(Nc1nc(-c2ccc3c(c2)OCO3)cs1)c1ccncc1 | -8.33 |
| O=C(O)c1ccc(COCC(F)(F)F)cc1 | -6.5 |
| Cc1cccn2c(=O)c3cc(C#N)c(=NC(=O)c4cccnc4)n(CC4CCCO4)c3nc12 (stereo not given) | 310 (active) |
| COc1ccc(CCNC(=O)c2ccco2)cc1 | -16.3 |
| CCN=C1SC(CC(=O)Nc2ccc(C)cc2)C(=O)N1CC (stereo not given) | -26.1 (active) |
| CCOc1ccc2nc(N3CCCN(C(=O)Nc4ccccc4C)CC3)c(C#N)cc2c1 | 282 (active) |
| CCOc1ccc2[nH]c(=O)c(CN(Cc3nnnn3Cc3ccccc3)CC3CCCO3)cc2c1 (stereo not given) | 19.2 |
| O=C(CSc1nc2ccccc2o1)N1CCN(c2ccc(Cl)cc2)CC1 | -34.5 (active) |

| SMILES | fluorescence change (max-min) |
| --- | --- |
| c1ccc2c(c1)OCC(CNc1ncnc3nc[nH]c13)O2 (stereo not given) | 512 (active) |
| FC(F)(F)COc1nc(N2CCCCC2)nc(N2CCNCC2)n1 | -8.96 |
| CC(=O)Nc1ccc(NC(=O)CN2CCCC(C)C2)c(Cl)c1 (stereo not given) | -10.1 |
| C(=N\n1cnnc1)/c1cccnc1 | -17.4 |
| CC(NC(=O)CSc1nc2c(cc1C#N)CN(C)CC2)c1ccccc1 (stereo not given) | 41.3 |
| Cc1ccc(C(=O)COc2cccc(NC(=O)c3ccco3)c2)cc1 | 131 (active) |
| O=C(Nc1ccccc1N1CCN(C(=O)c2ccccc2)CC1)c1ccc2c(c1)OCO2 | -2.28 |
| Cc1ccc2oc(=O)c3cnn(CC(=O)N4CCN(c5ccccn5)CC4)c3c2c1 | -16.8 |
| O=C(NCCC1=CCCCC1)C1CCN(Cc2cnn(-c3ccccc3)c2-n2cccc2)CC1 | -25.7 (active) |
| O=C1c2ccccc2-c2ncnc3c(N4CCOCC4)cc(N4CCOCC4)c1c23 | -15.7 |
| Cc1nc(CNS(=O)(=O)c2ccc(Oc3ccccc3)cc2)cs1 | -2.69 |
| Cn1c(C(=O)NCCc2ccsc2)cc2c(=O)n(C)c3ccccc3c21 | -12.8 |
| COc1ccc2nc(N3CCCC(O)C3)c(C#N)cc2c1 (stereo not given) | 206 (active) |
| N#CC1=C(N)Oc2c(sc3ccccc23)C1c1ccco1 (stereo not given) | 140 (active) |
| COc1cccc2c(C)c(C(=O)O)[nH]c12 | 4.27 |
| O=C(Nc1cccc(NC(=O)N2CCN(c3ccccc3)CC2)c1)N1CCN(c2ccccc2)CC1 | 1.01 |
| COc1ccccc1N1CCN(C(=O)c2c(-c3c(Cl)cccc3Cl)noc2C)CC1 | -19.2 |
| O=C(CSc1nnc(-c2ccco2)n1Cc1ccccc1)NC(=O)NCc1ccco1 | -3.05 |
| O=C(NCc1ccccn1)c1ccc2nc(-c3ccco3)c(-c3ccco3)nc2c1 | 28.5 |
| Cc1cc(NC(=O)COc2ccc(Cl)cc2Cl)n(CCC#N)n1 | -3.95 |
| COc1ccccc1NC1=NC(c2ccc(Cl)cc2)N=C(N)N1 (stereo not given) | -28.2 (active) |
| CC(C)OCCCNc1ncnc2c1[nH]c1ccc(F)cc12 | 51.6 (active) |

| SMILES | fluorescence change (max-min) |
| --- | --- |
| Cn1c(=O)c2c(nc(SCC(=O)Nc3ccccc3N3CCCCC3)n2C)n(C)c1=O | -20.5 |
| COc1ccccc1Cc1nc(-c2ccc(C)cc2)no1 | -14 |
| CCN(CC)c1ccc2cc(C(=O)O)c(=O)oc2c1 | 153 (active) |
| COC(=O)c1ccc(CSc2nc3ccccc3c(=O)n2-c2cccc(OC)c2)o1 | -9.69 |
| CCOc1cc(-c2nc3cc(C)ccn3c2NCC2CCCO2)ccc1O (stereo not given) | -30.6 (active) |
| CC(=O)OC(C)C[N+](C)(C)C (stereo not given) | 529 (active) |
| CCc1nc(Nc2ccc3nccnc3c2)c2oc3ccccc3c2n1 | -1.32 |
| Cc1ccc(S(=O)(=O)Nc2ccc3ncccc3c2)cc1 | 17.4 |
| CCCN1CC=C2C(C#N)=C(N)C(C#N)(C#N)C(c3cc(OC)ccc3OC)C2C1 (stereo not given) | 85.5 (active) |
| COCCNC(=O)C(c1ccc(C)o1)N(Cc1cccs1)C(=O)c1snc(C(N)=O)c1N (stereo not given) | -1.36 |
| CCOc1ccc(NC(=O)N2CC=C(n3c(=O)[nH]c4ccccc43)CC2)cc1 | -24 |
| COc1ccc(C(C(O)C(=O)c2c[nH]c3ccccc23)N2CCN(c3ccccc3)CC2)cc1 (stereo not given) | -11.7 |
| COc1cccc(-n2cc3c(c2-c2ccccc2)c(=O)n(C)c(=O)n3C)c1 | -22.4 |
| CC(C)(C)c1cc(CN2CCN(CCC#N)CC2)cc(C(C)(C)C)c1O | 23.3 |
| O=C(NCCc1ccc2c(c1)OCCO2)c1cc2ccccc2o1 | 25 |
| CCN(CC)c1ccc2oc(=O)c(C)nc2c1 | 165 (active) |
| c1cnn(-c2cc(N3CCOCC3)ncn2)c1 | -19 |
| O=C(CC1Nc2ccccc2NC1=O)Nc1ccccc1 (stereo not given) | -7.08 |
| Cc1nn2c(c1-c1ccccc1)N=C(c1ccco1)CC2c1ccccc1 (stereo not given) | 21.8 |
| O=C(COC(=O)CCc1c[nH]c(=O)[nH]1)Nc1ccccc1Cl | 13.2 |
| CC1CCCC(C)N1C(=O)CN1CCN(c2nc(-c3ccc(F)cc3)cs2)CC1 (stereo not given) | -5.14 |
